This note sets out measurements from PubChem BioAssay AID1851 (National Center for Advancing Translational Sciences (NCATS), 2009).

About 5,100 (32%) of roughly 16,000 compounds were called active. Inconclusive results (about 25%) are left out. Some of the results follow. Values without a mark were called inactive. Calls follow the shape of the dose curve; as a rule, active = well fitted curve in the direction sought with a large enough effect; inconclusive = small, poorly fitted or top-dose-only effect, or effect the other way; inactive = no such curve, though single readings can be large or run the other way.
% is scaled to controls: 0 for no effect and ±100 for the full control effect.

This assay deals with Cytochrome P450 3A4 (Homo sapiens) (UniProt P08684). Put plainly: Cytochrome panel assay with activity outcomes. Particulars: recombinant CYP, pro-luciferin dealkylation, luminescence, p450-cyp3a4; series mostly up to 57.1 µM; activity, negative = inhibition: at the top concentration.
Chain of Cytochrome P450 3A4 (Homo sapiens) (P08684 whole entry, looked up): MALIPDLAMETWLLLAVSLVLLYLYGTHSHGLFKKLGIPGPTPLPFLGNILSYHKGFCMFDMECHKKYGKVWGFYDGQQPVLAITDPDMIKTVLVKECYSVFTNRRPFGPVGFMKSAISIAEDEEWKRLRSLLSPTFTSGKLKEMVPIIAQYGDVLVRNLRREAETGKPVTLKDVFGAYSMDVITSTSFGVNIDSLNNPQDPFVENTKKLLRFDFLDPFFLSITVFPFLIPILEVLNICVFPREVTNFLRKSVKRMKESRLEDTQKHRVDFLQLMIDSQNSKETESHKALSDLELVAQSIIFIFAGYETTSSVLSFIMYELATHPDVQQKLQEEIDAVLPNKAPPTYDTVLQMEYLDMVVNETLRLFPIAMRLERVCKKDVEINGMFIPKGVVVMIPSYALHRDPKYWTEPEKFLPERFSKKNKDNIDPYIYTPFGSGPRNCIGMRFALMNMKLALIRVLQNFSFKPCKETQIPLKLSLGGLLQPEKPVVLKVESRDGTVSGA
With `O=C1C=CC(=Nc2cccc3c(N=C4C=CC(=O)O4)cccc23)O1`, the activity, negative = inhibition was -24.5% [at 11.4 µM].

As for `OC[C@@H](O)CN1CCN(c2ccccc2)CC1`, the “activity, negative = inhibition” value was -9.47% [at 25.6 µM].

For `COc1ccc(O[C@H]2C=C[C@@H](c3ccccc3)O[C@H]2CO/N=C2/c3cc(OC)ccc3O[C@@H](c3cccc(OC)c3)[C@H]2O)cc1`, the AC50 was 3.16 µM (active).

For the compound `CCc1ccc(OCC(=O)Nc2ccc(-c3nc4ccccc4o3)c(O)c2)cc1`, the “activity, negative = inhibition” value is -2.69%.

On to `CCc1c(C)c2c(C)[nH]nc2oc1=O`, for which the “activity, negative = inhibition” value was -8.51%.

For the compound `O=C(Nc1ccccc1)N1CCC2(CCNCC2)CC1`, the “activity, negative = inhibition” value was 28.2%.

For the compound `CCCCC(=O)NCCc1c(Cc2ccccc2)[nH]c2ccccc12`, the AC50 was 0.794 µM (active).

With `CCNC(=O)COC(=O)c1cc(-c2ccc(OC)cc2)nc2ccccc12`, the AC50 is 14.1 µM (active).

With `C#CCCCO/N=C1/C[C@@H](O)[C@@H](O)[C@@H]2[C@H]3C(=O)N(c4ccc(F)cc4F)C(=O)[C@@H]3CC[C@H]12`, the AC50 is 3.98 µM (active).

Regarding `NCCc1nc(-c2nc(C(=O)O)cs2)cs1`, the activity, negative = inhibition is -14.8% [at 11.4 µM].

As to `COc1ccc(OCCSc2ncn[nH]2)cc1`, the AC50 was 14.1 µM (active).

Consider `Cc1ncc(N=Nc2ccccc2Cl)c(-c2ccccc2)n1`, for which the “activity, negative = inhibition” value is -21.3%.

On to `CN1CCN(c2ncc3ncc(=O)n(C[C@H]4CCCO4)c3n2)CC1`, for which the “activity, negative = inhibition” value was 10.6%.

With `COc1ccccc1-c1cncnc1N(C)Cc1ccco1`, the AC50 was 1.26 µM (active).

For the compound `CC(N)=O`, the “activity, negative = inhibition” value was -7.41%.

For the compound `COC(=O)N1CCC[C@@]2(CCN(c3ncccn3)C2)C1`, the “activity, negative = inhibition” value is -17.7%.

For `c1ccc2[nH]c(NC3=NCCC3)nc2c1`, the “activity, negative = inhibition” value is 8.35%.

As to `CC(=O)OC[C@@H]1O[C@H](CCO/N=C\[C@@H](C)[C@H](OCc2ccccc2)C(C)C)C=C[C@@H]1OC(C)=O`, the activity, negative = inhibition is -26.2% [at 11.4 µM].

On to `O=C1OCCC1Sc1nnnn1-c1ccccc1` (stereo unspecified), for which the “activity, negative = inhibition” value is -3.46%.

As to `CC1(C)S[C@@H]2[C@H](NC(=O)[C@H](C(=O)O)c3ccsc3)C(=O)N2[C@H]1C(=O)O`, the activity, negative = inhibition was -5.72% [at 25.6 µM].

For the compound `Cn1sc(NC(=O)c2ccccc2)nc1=O`, the “activity, negative = inhibition” value is 0.56%.

As for `O=C1OCc2cccc3cccc1c23`, the “activity, negative = inhibition” value is 10.8%.

`CCOc1ccc(NC(=S)N(Cc2ccc(N(C)C)cc2)Cc2ccco2)cc1`: the AC50 is 7.08 µM (active).

`CCOC(=O)Cc1csc(NC(=O)c2ccc(Cl)nc2)n1`: the AC50 was 14.1 µM (active).

As to `CC(c1ccccc1C(O)c1ccccc1)N(C)C` (stereo unspecified), the “activity, negative = inhibition” value is 16.7%.

For `O=c1cc(N2CCCCC2)c(-c2ccccc2)nn1Cc1ccccc1Cl`, the AC50 was 10 µM (active).

For `CC1CN(C(=O)CN2C(=O)NC3(CCCCCC3)C2=O)CC(C)O1` (stereo unspecified), the “activity, negative = inhibition” value is 25.3%.

`NC(N)=NC(N)=Nc1ccccc1`: the “activity, negative = inhibition” value was -12.3%.

Regarding `COc1ccc(Cc2nc3ccc(S(=O)(=O)N4CCOCC4)cc3[nH]2)cc1OC`, the AC50 is 12.6 µM (active).

`CCn1cc(C(=O)N/N=C(/C)c2ccc(F)cc2)c(=O)c2cc(F)c(N3CCCC3)cc21`: the “activity, negative = inhibition” value was -9.03%.

Take `C/C(CCN1CCc2nc(-c3ccccc3)c(-c3ccccc3)cc2C1)=N\O[C@@H](C)CN1CCCCc2nc(C)c(C)cc21`: the AC50 was 3.98 µM (active).

Regarding `N#Cc1c(-c2ccccc2)no[n+]1[O-]`, the AC50 is 12.6 µM (active).

As for `O=C(NCc1ccco1)C(c1ccccc1)N(C(=O)Cc1cccs1)c1ccccc1F` (stereo unspecified), the AC50 is 0.794 µM (active).

As for `CCNC(=S)NNC(=O)c1cc(CC(C)C)nc2ccccc12`, the activity, negative = inhibition was -3.62% [at 2.29 µM].

Take `Cc1ccnc(NC(=O)c2cccc(NC(=O)COc3ccccc3)c2)c1`: the activity, negative = inhibition is -4.8% [at 2.29 µM].

Take `CC(C)(C=O)Cc1cc(C(C)(C)C)c(O)c(C(C)(C)C)c1`: the AC50 was 12.6 µM (active).

`COCCNC(=O)c1ccc2c(c1)nc(C)n2-c1cc(OC)c(OC)c(OC)c1`: the “activity, negative = inhibition” value was -9.78%.

As for `Cc1ccccc1C(=O)c1cccn1CC(=O)NCc1ccco1`, the AC50 was 22.4 µM (active).

As for `O=C(Nc1ccccc1)c1cc(-c2ccccc2Cl)no1`, the “activity, negative = inhibition” value was -22.5%.

Consider `O=C(c1cnccn1)N1CCC2(CCCN(c3ncccn3)C2)CC1`, for which the “activity, negative = inhibition” value is -6.92%.

For `C=CCNC(=S)Nc1ccc2nc(C)c(C)nc2c1`, the AC50 is 15.8 µM (active).

Consider `O=C(O)[C@H]1CN[C@H](C(=O)O)C1`, for which the “activity, negative = inhibition” value was 0.628%.

For `O=C1NC(c2ccccc2)=NC1(NS(=O)(=O)c1ccccc1)C(F)(F)F` (stereo unspecified), the “activity, negative = inhibition” value was -3.82%.

`Cn1c(=O)c(-c2ccc(Cl)cc2)nc2cnc(OCc3ccccc3)nc21`: the “activity, negative = inhibition” value was 19.1%.

Take `CCOc1ccc(-c2c[n+](=O)c3c(n2[O-])CCCC3)c(OCC)c1`: the “activity, negative = inhibition” value was 1.52%.

Consider `O=C(CS(=O)(=O)c1cccc(Cl)c1)Nc1ccccc1Cl`, for which the AC50 is 6.31 µM (active).

Consider `CCN(CCCNC(=O)C1CCN(S(=O)(=O)CC)CC1)c1cccc(C)c1`, for which the AC50 was 11.2 µM (active).

`CC(C)(C)NC(=O)Cn1cnc([N+](=O)[O-])n1`: the “activity, negative = inhibition” value was -0.672%.

Consider `Cc1ccc(C2=Nc3ccccc3S[C@@H](c3cccc([N+](=O)[O-])c3)C2)cc1`, for which the AC50 is 3.98 µM (active).

As for `COc1ccc(OC)c2[nH]c(=O)c(CCNC(=O)c3ccc(S(=O)(=O)N(C)C)cc3)cc12`, the “activity, negative = inhibition” value was -9.76%.

In the case of `C=CCNc1cnn(-c2ccc(C)cc2)c(=O)c1Cl`, the AC50 was 4.47 µM (active).

Consider `CCNC(=S)N1CC(C)OC(C)C1` (stereo unspecified), for which the “activity, negative = inhibition” value is 1.05%.

For the compound `COc1ccc(N2C(=O)CCC(C(=O)Nc3ccccn3)C2c2ccc(OC)c(OC)c2)cc1` (stereo unspecified), the AC50 was 20 µM (active).

As to `COc1cc(OC)nc(NC(C)=O)n1`, the “activity, negative = inhibition” value is 28.1%.

As to `Cc1ccc(C2CC(=O)c3cnc(N4CCc5ccccc5C4)nc3C2)cc1` (stereo unspecified), the activity, negative = inhibition was -6% [at 2.29 µM].

As to `COc1cccc(OC)c1C(=O)NC(=S)N1CCN(c2ccc(C(F)(F)F)cc2[N+](=O)[O-])CC1`, the activity, negative = inhibition was -16.4% [at 2.29 µM].

For the compound `CC(C)(C)[Si](C)(C)c1c2c(nc3ccc(OCc4ccccc4)cc13)-c1cccc(=O)n1C2`, the AC50 is 15.8 µM (active).

As for `COc1ccccc1CNC(=O)CCN1C(=O)COc2ccc(C)cc21`, the AC50 is 11.2 µM (active).

Take `C=C(CC1([C@@H](NP(=O)(c2ccccc2)c2ccccc2)[C@H]2C[C@@H]2CCCC)CC1)c1ccccc1`: the AC50 was 1.58 µM (active).

On to `CC(=O)Nc1ccc([N+](=O)[O-])cn1`, for which the “activity, negative = inhibition” value was 3.23%.

As to `O=C(Nc1ccccc1)N1CCOCC1`, the “activity, negative = inhibition” value is -4.6%.

As for `N#CCCn1c(=O)cnc2cnc(N3CCOCC3)nc21`, the “activity, negative = inhibition” value is -3.94%.

As for `O=C(O)Cc1c(O)ccc2ccccc12`, the activity, negative = inhibition is -10.5% [at 11.4 µM].

Take `O=C(/C=C/c1cccc([N+](=O)[O-])c1)NCCN1CCOCC1`: the “activity, negative = inhibition” value is -20.8%.

For `COc1cccc(-c2nccc(NCc3cccs3)n2)c1`, the AC50 is 5.01 µM (active).

Turning to `Nc1ccn([C@H]2O[C@@H](COP(=O)(O)O)[C@@H](O)[C@H]2O)c(=O)n1`, the activity, negative = inhibition was -4.22% [at 11.4 µM].

By AC50 is commonly meant the midpoint of the concentration-response curve, whichever way the signal moves.
